D2 ag-1: activates the human D2 dopamine receptor; activation, % at 2 µM; P14416; 340,000 tested, 0.53% active; HEK293 T-REx D2 cells, calcium flux agonist mode;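 active = activation over 3 SD above normal in the single-dose calcium agonist read, cut at about 30% in these data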; note: 0% is about no effect
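Tetracycline-induced HEK293 T-REx cells with force-coupled D2 receptor, plated overnight at 30 C, loaded with no-wash calcium dye. After a 10 s baseline, compound was pin-added and calcium flux read kinetically for 180 s; calcium rises flagged agonists.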
D2 ag-2: activates the human D2 dopamine receptor; DiscoveRx PathHunter D2 beta-arrestin, luminescence, 90 min; 100% = 57 uM dopamine signal; activation, % (no concentration beside the values); 360,000 tested, 0.084% active; AID 624465; in the data active = activation above about 40%; inconclusive = between about 15% and that limit
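DiscoveRx PathHunter D2 beta-arrestin cells (2,100/well) attached overnight, then compound-stimulated 90 min at 37 C in HBSS/10 mM HEPES/0.1% Tween-20 buffer; beta-galactosidase complementation read by luminescence after 1 h at ambient temperature. Dopamine 57 uM final (EC100) as control.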
D2 antagonist: D2 dopamine receptor (human) antagonism | HEK293 TREx D2 cells, calcium flux, dopamine EC80 | inhibition, % at 10 µM | 340,000 tested, 2% active; in the data active = inhibition above about 30%; inactive = below that, where a call was filed; note: 0% is about no effect
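Tetracycline-induced HEK293 TREx cells expressing D2 receptor forced-coupled to calcium signalling, loaded with no-wash calcium dye. Compounds added and calcium flux read 180 s, then dopamine added at EC80 and read a further 180 s.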
D2 PAM-1: potentiates the human D2 dopamine receptor allosterically | P14416 | DiscoveRx D2 beta-arrestin cells, luminescence, 90 min; 100% = 57 uM dopamine signal | potentiation, % (concentration not given with the values) | 360,000 tested, 0.23% active; in the data active = potentiation above about 50%; inconclusive = mostly about 30% to 49%
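PathHunter beta-arrestin assay in DiscoveRx D2 cells. Compounds were added with an EC20 of dopamine (50 nM final) for 90 min at 37 deg C. Luminescence was read 1 h after detection reagent, with 57 uM dopamine as the EC100 control.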
D2 PAM-2: positively modulates the human D2 dopamine receptor allosterically; 340,000 tested, 0.34% active; HEK293 T-REx D2, calcium flux, EC20 dopamine potentiation; P14416; AID 485347; potentiation, % at 10 µM;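 active = potentiation over 3 SD above the plate norm, cut at about 30% in these data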; note: 0% is about no effect
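Tetracycline-induced HEK293 T-REx cells force-coupled to calcium signalling expressed D2; compounds were pin-added after a 10 s baseline, read kinetically 180 s, then an EC20 dopamine challenge followed with a further 180 s calcium read.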
D3 arrestin ag: D3 receptor agonism confirmed, beta-arrestin readout; shares compounds with D2 ag-1; DiscoveRx D3 beta-arrestin cells, luminescence, 90 min; Potency, µM (series often up to 76.9 µM), without a hit: at the highest dose activation, usual class: activators; 2,300 tested, 4% active; AID 720506;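 note: potency is the fitted concentration of half-maximal effect; 100% = dopamine control response; nearly all actives have a fitted effect of over 70% in size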
Target sequence (P35462 whole entry, looked up): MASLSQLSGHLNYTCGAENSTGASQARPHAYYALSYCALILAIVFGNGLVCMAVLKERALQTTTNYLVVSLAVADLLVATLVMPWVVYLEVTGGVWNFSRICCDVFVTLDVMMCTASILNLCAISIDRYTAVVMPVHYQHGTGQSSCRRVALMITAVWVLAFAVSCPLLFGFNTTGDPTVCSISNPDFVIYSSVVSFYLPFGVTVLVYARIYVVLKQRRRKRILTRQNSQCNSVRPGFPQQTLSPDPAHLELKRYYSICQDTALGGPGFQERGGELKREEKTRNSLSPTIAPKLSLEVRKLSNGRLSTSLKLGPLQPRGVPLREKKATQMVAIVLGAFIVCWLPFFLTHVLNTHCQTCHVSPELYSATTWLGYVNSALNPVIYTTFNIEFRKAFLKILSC
D2 ag-3: D2 receptor agonism, beta-arrestin counterscreen; AID 720507; Potency, µM (doses to about 76.9 µM), without a hit: at the top dose activation, most hits filed as activators; DiscoveRx PathHunter D2 beta-arrestin, luminescence, 90 min; response scale: percent relative to full dopamine signal; shares compounds with D2 ag-1; 2,300 tested, 5.9% active; note: potency is the fitted concentration of half-maximal effect; % of control where 0% means no effect; nearly all actives have a fitted effect of over 70% in size
* = called active by the depositor; ? = inconclusive; nt = no result shown. Compounds with a hit are over-represented: about 2.4% of the library has one in this group of screens. Unless noted, calls come from the whole dose curve; as a rule, active = well fitted activation curve with a large enough effect; inconclusive = small, poorly fitted or top-dose-only effect; inactive = flat fitted curve, though single readings scatter.

SMILES | D2 ag-1 | D2 ag-2 | D2 antagonist | D2 PAM-1 | D2 PAM-2 | D3 arrestin ag | D2 ag-3
CN1CCN(C(=O)C2=C[C@H](c3coc4ccccc4c3=O)C[C@H](OCCCCO)O2)CC1 | 0 | -1 | 0 | -8 | 1 | nt | nt
CC(=O)NC(C)CCc1ccccc1 (stereo unspecified) | 1 | 0 | -11 | -3 | 8 | nt | nt
CN(CC(=O)Nc1ccc(Cl)c(C(F)(F)F)c1)C(=O)C1CC(=O)N(CCc2ccccc2)C1 (stereo unspecified) | 1 | 0 | -5 | -36 | 4 | -2% | 2%
O=C1N/C(=N/c2ccccn2)SC1Cc1ccccc1 (stereo unspecified) | 1 | 5 | -1 | -7 | 6 | nt | nt
COc1cc2[nH]c3c(=O)n4c(nc3c2cc1OC)SCCC4 | 1 | 0 | 6 | 14 | 7 | 7% | -3%
CN(CCNC(=O)C1CCN(S(=O)(=O)N2CCOCC2)CC1)CCc1ccccc1 | 55* | 3 | 28 | -26 | -18 | 7% | 5%
Cc1ccccc1NC(=O)C[n+]1cc(-c2ccccc2)n2c1CCC2 | nt | 1 | nt | -5 | nt | -10% | 8%
C/C(=N\Nc1ccc(S(=O)(=O)Nc2ccccc2)cc1[N+](=O)[O-])c1ccncc1 | nt | nt | nt | nt | 21 | nt | nt
CCCOc1ccc(C(=O)N2CCN(c3ccc(N)cc3Cl)CC2)cc1 | 31* | -3 | 2 | -3 | -5 | -3% | 2%
Cc1cccc(C)c1N1CCN(CCn2c(=S)[nH]c3ccccc3c2=O)CC1 | 30 | -4 | 71* | -3 | -20 | -2% | 8%
Cc1ccc(OCC(=O)Nc2ccc3nc(SCC(=O)N(C)c4ccccc4)sc3c2)cc1 | 2 | nt | nt | nt | -27 | nt | nt
CCOc1cccc(-c2c(C(=O)N/N=C(\C)c3cccs3)nnn2-c2nonc2N)c1 | 18 | -5 | 16 | 2 | 9 | -4% | -3%
COc1cc(Cl)c(NC(=O)CN(C)S(=O)(=O)c2ccc3c(c2)CCCC(=O)N3)c(OC)c1 | nt | nt | nt | nt | -13 | nt | nt
CCOC(=O)c1ccc(N2C(=O)CC(NC3CCN(C(=O)c4ccc(F)cc4)CC3)C2=O)cc1 (stereo unspecified) | 0 | -2 | -6 | -13 | 1 | nt | nt
Cc1ccc(C(=O)O/N=C(\N)c2ccc(Br)cc2)cc1C | -2 | 10 | -8 | ? | -10 | nt | nt
Cn1cnc(C(=O)N2CCN(c3ccccc3)CC2)c1C(=O)N1CCN(c2ccccc2)CC1 | 1 | -2 | -3 | -5 | 5 | 0% | -2%
Cc1ccccc1NC(=O)COc1coc(CN2CCN(Cc3ccccc3)CC2)cc1=O | 74* | 1 | -4 | -13 | -34 | -32% | -3%
CC(OC(=O)Cc1ccc(Cl)cc1)C(=O)NC1CCCCC1C (stereo unspecified) | 0 | 1 | -3 | 1 | 1 | 0% | -3%
O=C(CCC1N=C2c3ccccc3N=C(SCC(=O)Nc3ccc(F)cc3)N2C1=O)NCc1ccco1 (stereo unspecified) | 0 | nt | nt | nt | 6 | nt | nt
CC1CCCN(C(=O)CSc2nnc(-c3ccc(S(=O)(=O)N4CCOCC4)cc3)n2C)C1 (stereo unspecified) | -2 | 0 | -5 | 0 | 0 | nt | nt
O=C(CCN1CCN(S(=O)(=O)c2ccc(F)cc2)CC1)Nc1ccccc1F | 0 | -1 | -18 | -9 | 7 | nt | nt
COc1ccccc1NC(=O)C1=C(C)Nc2nc(SCc3ccccc3Cl)nn2C1c1ccccn1 (stereo unspecified) | 1 | nt | nt | nt | 4 | nt | nt
O=C(NC1CC(=O)N(c2ccccc2)C1)c1ccc(S(=O)(=O)N2CCCCC2)cc1 (stereo unspecified) | 1 | nt | nt | nt | 19 | nt | nt
O=C(CN1CCc2ccccc2C1)Nc1ccccc1F | 47* | ? | 64* | 1 | -17 | ? | 23%
CCS(=O)(=O)N1CCc2cc(C(=O)NCc3ccccc3OC)ccc21 | -1 | nt | nt | nt | -2 | nt | nt
SMILES | D2 ag-1 | D2 ag-2 | D2 antagonist | D2 PAM-1 | D2 PAM-2 | D3 arrestin ag | D2 ag-3
CCn1c2ccc(C)cc2c2n[nH]c(=S)nc21 | -2 | -6 | -5 | -26 | 4 | 7% | -8%
CCOC(=O)c1c(Nc2ccc(OC)cc2)nnc(-c2ccccc2)c1-c1ccccc1 | 1 | nt | nt | nt | -12 | nt | nt
CCN(CC)CC(O)Cn1c(-c2ccccc2Cl)nc2ccccc21 (stereo unspecified) | 45* | -2 | -10 | -19 | 1 | 3% | -2%
O=C(O)C1CCCCC1C(=O)N1CC=C(c2ccccc2)CC1 (stereo unspecified) | 34* | ? | -1 | -16 | -12 | -13% | 6%
COc1ccc(C2c3ccc4ccccc4c3Oc3ncn(CCCO)c(=N)c32)cc1OC (stereo unspecified) | nt | -1 | nt | -4 | nt | 2% | 4%
O=S(=O)(c1cc(Cl)ccc1Cl)N1CCc2ccccc21 | 61* | -1 | 37* | 2 | -17 | -5% | 4%
Cc1ccnc(NC(=O)CCCc2c[nH]c3ccccc23)c1 | -1 | -1 | -4 | 5 | 7 | nt | nt
COc1ccc(C(CNC(=O)COc2ccccc2C)N2CCCCC2)cc1 (stereo unspecified) | 0 | -3 | 14 | -30 | -25 | nt | nt
CCOC(=O)c1c(-c2cccc([N+](=O)[O-])c2)csc1NC(=O)C1CCCCC1 | 0 | 7 | 1 | ? | -7 | nt | nt
CCCn1c(N)c(C(c2ccc(C(=O)OC)cc2)N2CCN(c3ccccc3)CC2)c(=O)[nH]c1=O (stereo unspecified) | 48* | -1 | 16 | -5 | -8 | 5% | 11%
O=C(CN1CCN(C(=O)c2ccco2)CC1)Nc1ccc(Cl)c(S(=O)(=O)N2CCOCC2)c1 | 45* | -5 | -1 | 7 | -16 | ? | 11%
C/C=C\C=C/C(=O)Nc1cccc(C2=NOC3(C2)C[C@@H](C(N)=O)N(C(=O)C2(C)CC2)C3)c1 (stereo partly specified) | 0 | -1 | -1 | -5 | 4 | nt | nt
O=C(c1ccco1)N1CCN(CCCCOc2ccc(F)cc2)CC1 | nt | ? | nt | 12 | nt | 1µM* | ?
COCCOCC(O)CN1CCN(c2ccccc2)CC1 (stereo unspecified) | 84* | 9 | 59* | -24 | -30 | 22% | 15%
COc1ccc(C2Nc3ccccc3C(=O)N2Cc2ccccc2)cc1CN1CCOCC1 (stereo unspecified) | 0 | -3 | -3 | -7 | 4 | nt | nt
COc1cccc(Cc2nc3ccccc3nc2SCC(=O)NCCc2ccccc2)c1 | 1 | nt | nt | nt | -1 | nt | nt
Cn1c(C(=O)NCCCN2CCN(c3ccccc3F)CC2)cc2c(=O)n(C)c3ccccc3c21 | 73* | ? | 98* | -5 | -21 | 11% | ?
O=C(Cc1c(F)cccc1Cl)NNC(=O)c1ccncc1 | 0 | 8 | -10 | -3 | 4 | -2% | -1%
